Test results taken from PubChem BioAssay (EPA / NIEHS).
Inconclusive results are not listed. Calls of active or inactive are those of the source. The calls were made as follows, unless noted: active = hit-call score of the fitted dose curve at least 0.9, where 1 is the maximum; inactive = score below 0.9.

Key:
[1] = BSK_4H_Eotaxin3: BioMAP Diversity Plus: 4H Assay for Eotaxin 3 Biomarker Activity (AID 2283000); conditions: primary human endothelial cells (HUVEC); actives raise or lower the signal
Method in brief: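 Endothelial primary cells (human umbilical vein) exposed to compound for 24 h. ELISA detection of Eotaxin-3.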

[2] = target: human Peroxisome Proliferator-activated Receptor delta (PPARd), PPARD (gene 5467) (UniProt Q03181); test: ATG_PPARd_TRANS: Attagene TRANS-FACTORIAL HepG2 Assay for human Peroxisome Proliferator-activated Receptor delta (PPARd) (AID 2283002; active = hit-call score of the fitted dose curve at least 0.9, where 1 is the maximum)
Method in brief: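 Read-out: reporter mRNA induction, quantified by fluorescent RT-PCR products resolved by capillary electrophoresis. Human HepG2 liver cells carried transiently transfected Gal4-UAS reporter constructs with chimeric NR-Gal4 fusions. Cells were dosed for 24 h; DMSO served as baseline.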

[3] = read-out: Intercellular Adhesion Molecule 1 (ICAM1), ICAM1 (gene 3383); test: BSK_3C_ICAM1: BioMAP Diversity Plus: 3C Assay for Intercellular Adhesion Molecule 1 (ICAM1) Biomarker Activity (AID 2283003); conditions: primary human endothelial cells (HUVEC); actives raise or lower the signal
Method in brief: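 Human vascular endothelial primary cells, 3C conditions, 24 h treatment. ICAM-1 by ELISA.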

[4] = BSK_3C_Proliferation: Cell Proliferation Assessment in the BioMAP Diversity Plus: 3C Assay (AID 2283006); conditions: primary human endothelial cells (HUVEC);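 as to AC50: potency may reflect either rise or fall in cell number versus DMSO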
Method in brief: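 Proliferation of human vascular endothelial primary cells after 48 h dosing, quantified as SRB-stained protein at 560 nm relative to DMSO.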

[5] = target: Peroxisome proliferator-activated receptor gamma (Homo sapiens) (UniProt P37231); test: ATG_PPARg_TRANS: Attagene TRANS-FACTORIAL HepG2 Assay for human Peroxisome Proliferator-activated Receptor-gamma (PPARg) (AID 2283007; active = hit-call score of the fitted dose curve at least 0.9, where 1 is the maximum)
Method in brief: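 HepG2 cells are transiently transfected with GAL4-UAS reporter units driven by chimeric NR-Gal4 fusions and dosed for 24 h. Reporter mRNA is quantified by RT-PCR, 6-FAM labelling, HpaI digestion and capillary electrophoresis. Induction is scored against DMSO.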

[6] = target: Nuclear receptor subfamily 1 group I member 2 (Homo sapiens) (UniProt O75469); test: ATG_PXR_TRANS: Attagene TRANS-FACTORIAL HepG2 Assay for human Pregnane X Receptor (PXR) (AID 2283008; active = hit-call score of the fitted dose curve at least 0.9, where 1 is the maximum)
Method in brief: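 Fluorescence intensity of FAM-labelled, HpaI-digested reporter amplicons, separated by capillary electrophoresis, quantifies induction. HepG2 cells with PXR-Gal4 trans-reporter system were exposed 24 h; DMSO defines baseline.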

[7] = target: human RAR-related Orphan Receptor beta (RORb), RORB (gene 6096) (UniProt Q92753); test: ATG_RORb_TRANS: Attagene TRANS-FACTORIAL HepG2 Assay for human RAR-related Orphan Receptor beta (RORb) (AID 2283010; active = hit-call score of the fitted dose curve at least 0.9, where 1 is the maximum)
Method in brief: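 In this TRANS-format test, human HepG2 cells express chimeric NR-Gal4 fusion proteins driving GAL4-UAS reporters. After 24 h dosing, reporter transcripts are measured by fluorescent RT-PCR/capillary electrophoresis, with DMSO as negative control.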

[8] = target: human RAR-related Orphan Receptor gamma (RORg), RORC (gene 6097) (UniProt P51449); test: ATG_RORg_TRANS: Attagene TRANS-FACTORIAL HepG2 Assay for human RAR-related Orphan Receptor gamma (RORg) (AID 2283011; active = hit-call score of the fitted dose curve at least 0.9, where 1 is the maximum)
Method in brief: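 Activity is scored as increase in GAL4-UAS reporter mRNA over DMSO, detected by fluorescent RT-PCR and capillary electrophoresis in HepG2 cells transiently expressing a RORg-Gal4 chimera, 24 h after dosing.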

[9] = target: Retinoic acid receptor RXR-alpha (Homo sapiens) (UniProt P19793); test: ATG_RXRa_TRANS: Attagene TRANS-FACTORIAL HepG2 Assay for human Retinoid X Receptor alpha (RXRa) (AID 2283012; active = hit-call score of the fitted dose curve at least 0.9, where 1 is the maximum)
Method in brief: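 Cells (HepG2) carried transiently transfected GAL4-responsive reporter units. Following a 24 h chemical incubation, reporter mRNA induction was read via RT-PCR fragment analysis; DMSO served as negative control and baseline.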

[10] = target: human Retinoid X Receptor beta (RXRb), RXRB (gene 6257) (UniProt P28702); test: ATG_RXRb_TRANS: Attagene TRANS-FACTORIAL HepG2 Assay for human Retinoid X Receptor beta (RXRb) (AID 2283013; active = hit-call score of the fitted dose curve at least 0.9, where 1 is the maximum)
Method in brief: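 Multiplexed TRANS reporter assay in HepG2; 24 h dosing; reporter mRNA by RT-PCR/CE fluorescence; gain-of-signal relative to DMSO.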

[11] = read-out: E-selectin (Homo sapiens) (UniProt P16581); test: BSK_3C_Eselectin: BioMAP Diversity Plus: 3C Assay for Eselectin Biomarker Activity (AID 2283015); conditions: primary human endothelial cells (HUVEC); actives raise or lower the signal;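 also: cell surface E-selectin protein quantified by ELISA 24 h after dosing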
Method in brief: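 Human vascular endothelium from umbilical vein is exposed to test chemicals for 24 h. E-selectin levels are read by ELISA and compared with DMSO controls.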

[12] = read-out: Interleukin-1 alpha (IL1a), IL1A (gene 3552); test: BSK_BE3C_IL1a: BioMAP Diversity Plus: BE3C Assay for Interleukin-1 alpha (IL1a) Biomarker Activity (AID 2283016); conditions: primary human bronchial epithelial cells; actives raise or lower the signal
Method in brief: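 Cultures of primary human bronchial epithelial cells receive test chemical. After 24 h, IL-1a is quantified by ELISA, while parallel wells are fixed in TCA and SRB-stained for total protein. Changes in either direction are fitted relative to DMSO.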

[13] = read-out: Monocyte Chemoattractant Protein-1 (MCP1), CCL2 (gene 6347); test: BSK_3C_MCP1: BioMAP Diversity Plus: 3C Assay for Monocyte Chemoattractant Protein-1 (MCP1) Biomarker Activity (AID 2283017); conditions: primary human endothelial cells (HUVEC); actives raise or lower the signal
Method in brief: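 Endothelial cells from human umbilical vein are dosed with chemical, cultured 24 h, then assayed for MCP-1 by ELISA; both increases and decreases are modelled against DMSO controls.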

[14] = read-out: Monocyte Chemoattractant Protein-1 (MCP1), CCL2 (gene 6347); test: BSK_4H_MCP1: BioMAP Diversity Plus: 4H Assay for Monocyte Chemoattractant Protein-1 (MCP1) Biomarker Activity (AID 2283018); conditions: primary human endothelial cells (HUVEC); actives raise or lower the signal
Method in brief: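 Readout: MCP-1 ELISA on compound-treated HUVEC, sampled 24 h post-dosing. Baseline and negative control DMSO; bidirectional fit. Overt toxicity checked alongside by sulforhodamine B protein staining at time of biomarker measurement.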

[15] = read-out: Human Leukocyte Antigen - DR isotype (HLADR), HLA-DRA (gene 3122); test: BSK_3C_HLADR: BioMAP Diversity Plus: 3C Assay for Human Leukocyte Antigen - DR isotype (HLADR) Biomarker Activity (AID 2283019); conditions: primary human endothelial cells (HUVEC); actives raise or lower the signal
Method in brief: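 Endothelial cells from human umbilical vein are treated with test chemical; after 24 h, HLA-DR levels are measured by ELISA. Data are fitted in both directions using DMSO as the baseline.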

[16] = target: human Peroxisome Proliferator-activated Receptor alpha (PPARa), PPARA (gene 5465) (UniProt Q07869); test: ATG_PPARa_TRANS: Attagene TRANS-FACTORIAL HepG2 Assay for human Peroxisome Proliferator-activated Receptor alpha (PPARa) (AID 2283001; active = hit-call score of the fitted dose curve at least 0.9, where 1 is the maximum;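 as to AC50: potency for gain of reporter signal over DMSO so agonist or activator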)
Method in brief: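 Measures transcriptional activity of an exogenous chimeric PPARa-Gal4 protein in transiently transfected HepG2 cells after 24 h dosing. Reporter mRNA quantified via RT-PCR and capillary electrophoresis; DMSO served as negative control.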

[17] = target: Retinoic acid receptor alpha (Homo sapiens) (UniProt P10276); test: ATG_RARa_TRANS: Attagene TRANS-FACTORIAL HepG2 Assay for human Retinoic Acid Receptor alpha (RARa) (AID 2283005; active = hit-call score of the fitted dose curve at least 0.9, where 1 is the maximum)
Method in brief: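 HepG2 transiently transfected with multiplex GAL4-UAS reporter units including a human RARa–GAL4 chimera; 24 h compound exposure. Reporter mRNA quantified by RT-PCR, 6-FAM labeling and capillary electrophoresis; gain of signal versus DMSO.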

[18] = target: human Retinoic Acid Receptor gamma (RARg), RARG (gene 5916) (UniProt P13631); test: ATG_RARg_TRANS: Attagene TRANS-FACTORIAL HepG2 Assay for human Retinoic Acid Receptor gamma (RARg) (AID 2283009; active = hit-call score of the fitted dose curve at least 0.9, where 1 is the maximum)
Method in brief: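 HepG2, RARg-GAL4 TRANS system, 24 h exposure; reporter mRNA by RT-PCR + CE fluorescence; increase over DMSO.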

[19] = target: human Retinoic Acid Receptor beta (RARb), RARB (gene 5915) (UniProt P10826); test: ATG_RARb_TRANS: Attagene TRANS-FACTORIAL HepG2 Assay for human Retinoic Acid Receptor beta (AID 2283004; active = hit-call score of the fitted dose curve at least 0.9, where 1 is the maximum)
Method in brief: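 HepG2, transient MRTU transfection, NR–Gal4 chimera, 24 h treatment; RT-PCR plus CE fluorescence detection of reporter mRNA; gain of signal vs DMSO.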

[20] = target: human Thyroid Receptor alpha (THRa1), THRA (gene 7067) (UniProt P10827); test: ATG_THRa1_TRANS: Attagene TRANS-FACTORIAL HepG2 Assay for human Thyroid Receptor alpha (THRa1) (AID 2283014; active = hit-call score of the fitted dose curve at least 0.9, where 1 is the maximum)
Method in brief: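 First, HepG2 cells receive multiple GAL4-UAS reporter units and the chimeric receptor. They are then dosed for 24 h, after which RNA is reverse-transcribed, amplified, labelled, HpaI-cut and sized by capillary electrophoresis; gain relative to DMSO is scored.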

Measured: AC50

Sequence of Peroxisome proliferator-activated receptor gamma (Homo sapiens) (P37231 whole entry, looked up, the tested form may be a part): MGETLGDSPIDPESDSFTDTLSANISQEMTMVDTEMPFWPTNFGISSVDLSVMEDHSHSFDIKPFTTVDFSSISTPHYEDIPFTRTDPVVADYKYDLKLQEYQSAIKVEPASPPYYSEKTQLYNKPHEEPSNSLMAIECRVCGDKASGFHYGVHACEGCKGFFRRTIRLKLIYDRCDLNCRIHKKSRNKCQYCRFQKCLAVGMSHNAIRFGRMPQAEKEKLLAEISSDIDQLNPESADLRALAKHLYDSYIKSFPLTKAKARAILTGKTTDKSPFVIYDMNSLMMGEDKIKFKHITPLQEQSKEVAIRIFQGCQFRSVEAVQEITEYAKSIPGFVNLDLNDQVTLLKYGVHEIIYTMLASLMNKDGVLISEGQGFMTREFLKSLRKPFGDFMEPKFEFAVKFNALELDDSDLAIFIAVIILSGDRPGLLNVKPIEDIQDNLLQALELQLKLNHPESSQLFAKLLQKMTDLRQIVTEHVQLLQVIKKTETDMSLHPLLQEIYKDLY
Sequence of E-selectin (Homo sapiens) (P16581 whole entry, looked up): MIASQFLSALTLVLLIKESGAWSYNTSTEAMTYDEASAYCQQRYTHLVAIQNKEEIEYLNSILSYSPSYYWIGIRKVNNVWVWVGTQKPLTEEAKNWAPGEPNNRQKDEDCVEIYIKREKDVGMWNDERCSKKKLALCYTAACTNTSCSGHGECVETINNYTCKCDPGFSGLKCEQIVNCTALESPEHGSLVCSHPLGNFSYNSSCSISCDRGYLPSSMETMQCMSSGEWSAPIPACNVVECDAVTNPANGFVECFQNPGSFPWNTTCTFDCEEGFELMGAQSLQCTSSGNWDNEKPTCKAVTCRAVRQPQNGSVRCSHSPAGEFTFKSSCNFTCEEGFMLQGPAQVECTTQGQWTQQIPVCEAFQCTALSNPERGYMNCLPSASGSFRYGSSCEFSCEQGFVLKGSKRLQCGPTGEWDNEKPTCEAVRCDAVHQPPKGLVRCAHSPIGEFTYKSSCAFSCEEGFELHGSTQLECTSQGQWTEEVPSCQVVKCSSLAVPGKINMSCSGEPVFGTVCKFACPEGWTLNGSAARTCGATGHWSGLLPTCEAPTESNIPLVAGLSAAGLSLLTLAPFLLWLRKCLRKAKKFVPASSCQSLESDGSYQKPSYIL
Sequence of human RAR-related Orphan Receptor gamma (RORg), RORC (gene 6097) (P51449 whole entry, looked up, the tested form may be a part): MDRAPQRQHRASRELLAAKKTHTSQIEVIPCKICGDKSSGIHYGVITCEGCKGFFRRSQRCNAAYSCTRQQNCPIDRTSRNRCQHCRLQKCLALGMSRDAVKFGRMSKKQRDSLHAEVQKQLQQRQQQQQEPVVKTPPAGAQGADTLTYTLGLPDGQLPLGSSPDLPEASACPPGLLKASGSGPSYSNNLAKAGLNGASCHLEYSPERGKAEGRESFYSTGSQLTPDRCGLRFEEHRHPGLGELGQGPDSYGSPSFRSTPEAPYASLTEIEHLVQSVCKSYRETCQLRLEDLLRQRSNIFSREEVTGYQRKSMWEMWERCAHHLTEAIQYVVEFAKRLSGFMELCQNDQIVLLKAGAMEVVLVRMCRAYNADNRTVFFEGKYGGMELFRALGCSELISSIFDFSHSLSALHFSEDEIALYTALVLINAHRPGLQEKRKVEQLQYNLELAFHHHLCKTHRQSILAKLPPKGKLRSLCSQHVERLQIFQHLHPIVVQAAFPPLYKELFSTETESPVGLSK
Sequence of human Retinoic Acid Receptor gamma (RARg), RARG (gene 5916) (P13631 whole entry, looked up, the tested form may be a part): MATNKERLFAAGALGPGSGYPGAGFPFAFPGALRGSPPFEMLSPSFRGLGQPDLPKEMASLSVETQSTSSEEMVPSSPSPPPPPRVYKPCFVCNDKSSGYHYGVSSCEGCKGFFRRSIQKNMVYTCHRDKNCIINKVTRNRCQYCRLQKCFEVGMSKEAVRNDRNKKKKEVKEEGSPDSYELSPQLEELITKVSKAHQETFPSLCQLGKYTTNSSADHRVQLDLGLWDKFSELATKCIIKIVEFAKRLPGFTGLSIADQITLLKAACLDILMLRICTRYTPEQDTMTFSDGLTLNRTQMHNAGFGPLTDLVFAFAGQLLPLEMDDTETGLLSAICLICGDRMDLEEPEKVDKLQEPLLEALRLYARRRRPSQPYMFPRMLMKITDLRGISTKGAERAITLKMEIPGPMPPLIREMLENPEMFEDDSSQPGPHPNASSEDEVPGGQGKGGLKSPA
Sequence of Retinoic acid receptor RXR-alpha (Homo sapiens) (P19793 whole entry, looked up, the tested form may be a part): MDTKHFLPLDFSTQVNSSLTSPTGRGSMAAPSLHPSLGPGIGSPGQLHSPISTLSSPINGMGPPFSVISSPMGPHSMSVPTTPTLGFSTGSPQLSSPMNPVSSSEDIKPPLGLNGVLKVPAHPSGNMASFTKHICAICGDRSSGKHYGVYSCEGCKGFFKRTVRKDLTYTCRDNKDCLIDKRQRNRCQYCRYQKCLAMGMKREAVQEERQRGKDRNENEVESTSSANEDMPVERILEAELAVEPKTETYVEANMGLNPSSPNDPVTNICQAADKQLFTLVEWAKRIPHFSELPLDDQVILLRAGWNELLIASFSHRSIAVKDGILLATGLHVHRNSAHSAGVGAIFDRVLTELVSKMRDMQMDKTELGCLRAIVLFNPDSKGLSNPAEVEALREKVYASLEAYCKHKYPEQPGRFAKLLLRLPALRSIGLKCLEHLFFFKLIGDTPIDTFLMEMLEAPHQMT
Sequence of Retinoic acid receptor alpha (Homo sapiens) (P10276 whole entry, looked up, the tested form may be a part): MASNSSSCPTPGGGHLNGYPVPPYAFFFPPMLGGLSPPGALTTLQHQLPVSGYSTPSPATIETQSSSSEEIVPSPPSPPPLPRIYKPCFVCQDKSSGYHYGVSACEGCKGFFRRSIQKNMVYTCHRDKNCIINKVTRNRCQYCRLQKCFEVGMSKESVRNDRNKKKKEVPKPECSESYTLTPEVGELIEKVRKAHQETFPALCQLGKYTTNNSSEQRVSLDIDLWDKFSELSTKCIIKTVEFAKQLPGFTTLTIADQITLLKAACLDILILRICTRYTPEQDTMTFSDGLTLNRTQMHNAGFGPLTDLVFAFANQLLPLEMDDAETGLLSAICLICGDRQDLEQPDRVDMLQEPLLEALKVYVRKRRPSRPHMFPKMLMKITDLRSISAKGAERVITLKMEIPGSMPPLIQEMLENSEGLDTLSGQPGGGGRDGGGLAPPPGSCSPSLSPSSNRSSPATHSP
Sequence of human Retinoid X Receptor beta (RXRb), RXRB (gene 6257) (P28702 whole entry, looked up): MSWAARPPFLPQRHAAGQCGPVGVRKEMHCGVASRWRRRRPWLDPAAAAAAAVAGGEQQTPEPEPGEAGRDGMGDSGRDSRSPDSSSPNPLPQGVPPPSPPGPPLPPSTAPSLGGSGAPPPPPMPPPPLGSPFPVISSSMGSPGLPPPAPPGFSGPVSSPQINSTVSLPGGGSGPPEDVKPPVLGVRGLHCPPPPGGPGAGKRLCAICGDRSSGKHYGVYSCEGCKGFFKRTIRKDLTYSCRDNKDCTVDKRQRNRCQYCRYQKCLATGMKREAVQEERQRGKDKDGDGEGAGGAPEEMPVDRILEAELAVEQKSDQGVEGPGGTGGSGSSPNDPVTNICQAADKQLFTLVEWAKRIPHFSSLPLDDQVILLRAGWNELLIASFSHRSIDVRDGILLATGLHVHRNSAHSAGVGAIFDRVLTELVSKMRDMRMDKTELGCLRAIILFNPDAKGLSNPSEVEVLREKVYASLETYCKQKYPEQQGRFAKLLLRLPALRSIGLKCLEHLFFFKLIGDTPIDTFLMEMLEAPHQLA
Sequence of Nuclear receptor subfamily 1 group I member 2 (Homo sapiens) (O75469 whole entry, looked up, the tested form may be a part): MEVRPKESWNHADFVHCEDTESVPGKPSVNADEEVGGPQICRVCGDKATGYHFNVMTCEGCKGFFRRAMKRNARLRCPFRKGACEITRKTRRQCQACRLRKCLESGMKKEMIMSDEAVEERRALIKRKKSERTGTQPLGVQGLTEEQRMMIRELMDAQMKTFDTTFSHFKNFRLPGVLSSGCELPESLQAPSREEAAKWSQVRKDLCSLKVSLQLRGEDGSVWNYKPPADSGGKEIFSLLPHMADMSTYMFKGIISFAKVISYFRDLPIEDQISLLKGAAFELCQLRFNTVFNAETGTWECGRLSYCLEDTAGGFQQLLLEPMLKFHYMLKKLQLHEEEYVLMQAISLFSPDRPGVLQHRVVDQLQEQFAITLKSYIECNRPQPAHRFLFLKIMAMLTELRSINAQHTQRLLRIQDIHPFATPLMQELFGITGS
Sequence of human Peroxisome Proliferator-activated Receptor delta (PPARd), PPARD (gene 5467) (Q03181 whole entry, looked up, the tested form may be a part): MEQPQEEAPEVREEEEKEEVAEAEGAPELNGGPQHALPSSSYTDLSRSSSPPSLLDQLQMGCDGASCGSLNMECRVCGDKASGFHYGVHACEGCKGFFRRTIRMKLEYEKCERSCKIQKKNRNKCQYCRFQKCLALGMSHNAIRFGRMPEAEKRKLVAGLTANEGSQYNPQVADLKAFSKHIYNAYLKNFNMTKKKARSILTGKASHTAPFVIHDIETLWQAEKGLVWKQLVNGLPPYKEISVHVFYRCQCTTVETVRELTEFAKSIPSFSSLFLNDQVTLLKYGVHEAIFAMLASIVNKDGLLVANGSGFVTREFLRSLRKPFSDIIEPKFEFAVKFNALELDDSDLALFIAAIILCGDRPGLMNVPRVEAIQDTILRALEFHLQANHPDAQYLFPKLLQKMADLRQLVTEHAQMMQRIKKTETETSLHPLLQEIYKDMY
Sequence of human Peroxisome Proliferator-activated Receptor alpha (PPARa), PPARA (gene 5465) (Q07869 whole entry, looked up, the tested form may be a part): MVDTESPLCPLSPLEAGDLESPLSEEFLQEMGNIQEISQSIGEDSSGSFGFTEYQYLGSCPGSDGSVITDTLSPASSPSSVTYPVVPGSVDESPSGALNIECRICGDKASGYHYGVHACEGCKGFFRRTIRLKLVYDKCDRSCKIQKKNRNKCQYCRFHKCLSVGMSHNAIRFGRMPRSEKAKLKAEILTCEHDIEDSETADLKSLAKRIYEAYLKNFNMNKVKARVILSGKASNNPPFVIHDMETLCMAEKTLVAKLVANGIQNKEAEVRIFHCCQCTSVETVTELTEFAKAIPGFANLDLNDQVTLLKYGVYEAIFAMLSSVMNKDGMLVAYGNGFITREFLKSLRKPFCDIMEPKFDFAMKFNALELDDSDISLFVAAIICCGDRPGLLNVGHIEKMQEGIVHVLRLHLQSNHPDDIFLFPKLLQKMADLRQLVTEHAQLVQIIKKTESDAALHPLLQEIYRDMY

CC(=O)OC/C=C(\C)CCC=C(C)C
not listed: [16] | [17] | [18] | [19] | [20]
inactive: all other assays above

OC[C@@H](O)[C@@H](O)[C@H](O)[C@H](O)CO
not listed: [2] | [5] | [7] | [8] | [9] | [10] | [19] | [20]
inactive: all other assays above

CCc1c(C(=O)NN2CCCCC2)nn(-c2ccc(Cl)cc2Cl)c1-c1ccc(Br)cc1
active: [1] 8.48 µM | [4] 6.79 µM | [5] 0.0976 µM | [13] 7.54 µM | [14] 5.41 µM | [15] 10.4 µM
inactive: [2] | [3] | [6] | [9] | [11] | [12]

CCCCOC(=O)CCCCCCCCC(=O)OCCCC
active: [16] 37 µM
not listed: [2] | [5] | [8] | [17] | [19] | [20]
inactive: all other assays above

CCCc1cc(=O)[nH]c(=S)[nH]1
active: [1] 0.666 µM
not listed: [6] | [8] | [9] | [16] | [17] | [18] | [19] | [20]
inactive: all other assays above

CCCCc1ccc2c(n1)[C@@H](c1ccc(OC)cc1C[C@H](C)C(=O)O)[C@H](C(=O)O)[C@H]2c1ccc2c(c1)OCO2
not listed: [2] | [5] | [10] | [17] | [18] | [19] | [20]
inactive: all other assays above

c1cc(-c2ccncc2)ccn1
inactive: [1] | [3] | [17] | [4] | [18] | [11] | [12] | [13] | [14] | [15]

CC(=O)OCCOCCOCCOC(C)=O
not listed: [2] | [5] | [6] | [7] | [8] | [9] | [16]
inactive: all other assays above

Nc1ccc(S(=O)(=O)c2ccc(N)cc2)cc1
not listed: [5] | [7] | [10] | [16] | [17] | [18] | [19] | [20]
inactive: all other assays above

Cc1ccccc1Cl
not listed: [5] | [7] | [8] | [9] | [16] | [17] | [18] | [19]
inactive: all other assays above
